In PubChem BioAssay (NCI):
Compounds without any hit were thinned out: in the full panel of roughly 83,000, 20% have a hit.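 Note: values are percent growth. 100 is the growth of untreated cells, values between 100 and 0 indicate rising inhibition; between -100 and 0 indicates cell death.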 A number with no mark means an inactive call. The source made the active and inactive calls. How the source made its calls: active means growth percent below 10; inactive means the rest.

Legend:
Assay in all cases: NCI-60 one-dose screen, 48 h (100 = growth as untreated, 0 = no growth, -100 = all killed)
Settings in all cases: 10 µM unless noted
NCI-H23 lung = test system: NCI-H23 lung
NCI-H226 lung = test system: NCI-H226 lung
NCI-H322M lung = test system: NCI-H322M lung
HOP-62 NSCLC = test system: HOP-62 NSCLC
NCI-H460 lung = test system: NCI-H460 lung
HOP-92 NSCLC = test system: HOP-92 NSCLC
NCI-H522 lung = test system: NCI-H522 lung
A549/ATCC NSCLC = test system: A549/ATCC NSCLC
786-0 renal = test system: 786-0 renal
COLO 205 colon = test system: COLO 205 colon
DU-145 prostate = test system: DU-145 prostate
K-562 leukemia = test system: K-562 leukemia
MALME-3M melanoma = test system: MALME-3M melanoma
MDA-MB-231 breast = test system: MDA-MB-231 breast
RXF 393 renal = test system: RXF 393 renal
SF-268 CNS = test system: SF-268 CNS
SF-295 CNS = test system: SF-295 CNS
SF-539 CNS = test system: SF-539 CNS
UACC-257 melanoma = test system: UACC-257 melanoma
M14 melanoma = test system: M14 melanoma

Structure (SMILES) | growth (NCI-H23 lung) | growth (NCI-H226 lung) | growth (NCI-H322M lung) | growth (HOP-62 NSCLC) | growth (NCI-H460 lung) | growth (HOP-92 NSCLC) | growth (NCI-H522 lung) | growth (A549/ATCC NSCLC) | growth (786-0 renal) | growth (COLO 205 colon) | growth (DU-145 prostate) | growth (K-562 leukemia) | growth (MALME-3M melanoma) | growth (MDA-MB-231 breast) | growth (RXF 393 renal) | growth (SF-268 CNS) | growth (SF-295 CNS) [%] | growth (SF-539 CNS) | growth (UACC-257 melanoma) | growth (M14 melanoma)
COc1ccc(/C=C(/C(=O)N2CCNCC2)c2cc(OC)c(OC)c(OC)c2)cc1O | 49.9% | 88.7% | 50% | 56.4% | 37.6% | 48.7% | 0.313% (active) | 41.6% | 95.5% | 25.9% | 27% | 22% | 46.6% | 58.2% | 7.47% (active) | 49.5% | 66.3 | 6.82% (active) | 27% | 38%
CCOc1ncc([N+](=O)[O-])c(OCC)n1 | 106% | 107% | 123% | 104% | 113% | 82.2% | 99.9% | 98.9% | 108% | 112% | 123% | 103% | 129% | 97.1% | 122% | 118% | 116 | 102% | 102% | 112%
Cc1ccc2c(c1)=C/C(=C\c1cc(-c3ccccc3)[nH]c1O)C(=O)N=2 | 56.7% | 69.5% | 82.2% | 52% | 25.6% | 58% | 27% | 46.2% | 41.6% | 33.1% | 61.6% | 13.7% | 54.5% | 50.6% | 34.5% | 47.4% | 32.8 | 8.94% (active) | 64.7% | 17.8%
O=C(NN1C(=O)CSC1c1cccc([N+](=O)[O-])c1)c1ccc(NC(=O)c2ccccn2)cc1 (stereo not given) | 94.4% | 106% | 90.5% | 95.4% | 102% | 104% | 95.3% | 100% | 96.9% | 103% | 94.1% | 100% | 94.4% | 113% | 115% | 96.1% | 97.2 | 99.8% | 99% | 102%
COc1cc2c(c(OC)c1OC)CCC(c1cccc(C(=O)Nc3ccc(Br)cc3)c1)O2 (stereo not given) | 75.8% | 62.7% | 50% | 82% | 84% | 17% | 48.8% | 64.2% | 84.1% | 76.5% | 71% | 40.4% | 72.3% | 17% | 75% | 76.6% | 56.5 | 76.6% | 75.6% | 70.5%
CN(C)c1ccc([C@@H](C(=O)Nc2cccc([N+](=O)[O-])c2)N(C(=O)c2cc3ccccc3[nH]2)c2cccc([N+](=O)[O-])c2)cc1 | 97.5% | 97.5% | 95% | 88.7% | 98.2% | 70.9% | 92.3% | 92.9% | 95.5% | 102% | 107% | 100% | 96.5% | 96.5% | 100% | 97.4% | 100 | 90.3% | 93.4% | 93.7%
O=C(NCCCCCCNC(=O)OCc1ccc2c(Cl)cc(Cl)c(O)c2n1)OCc1ccc2c(Cl)cc(Cl)c(O)c2n1 | -69.2% (active) | 1.25% (active) | 43.6% | -42.5% (active) | -30.7% (active) | -60.1% (active) | -57.4% (active) | -39.6% (active) | -63.1% (active) | -82.5% (active) | -50.4% (active) | 1.59% (active) | -84.5% (active) | -92.7% (active) | -87% (active) | -50.7% (active) | 32.4 | -97.1% (active) | -29.3% (active) | -38.7% (active)
COc1ccc(/C=N/NC(=O)Cn2c(-c3ccc(S(C)(=O)=O)cc3)nc3ccccc32)cc1 | 95.5% | 99.6% | 91.3% | 107% | 102% | 94.1% | 92.9% | 113% | 99.3% | 111% | 111% | 98.9% | 89% | 95.8% | 104% | 102% | 93.1 | 96.4% | 112% | 92.1%
Cc1[nH]n(-c2cccc(Cl)c2)c(=O)c1/C=C1\C=c2ccccc2=CC1=O | -1.95% (active) | 1.04% (active) | 84.1% | -57.9% (active) | 79% | -2.07% (active) | -11.3% (active) | 60.4% | -46.8% (active) | -83.5% (active) | 35.4% | 99.1% | 59% | 4.08% (active) | -76.9% (active) | 47.2% | 25.6 | 72.3% | 80% | 18.2%
Cn1cc(-c2nc3c(F)cc4[nH]ncc4c3c3c2CCCC3)c(C(F)(F)F)n1 | 37.7% | 67.3% | 47.6% | 31% | 37.5% | -7.54% (active) | 0.529% (active) | 17.3% | 42.7% | 35.6% | 52.3% | 19.3% | 59.7% | 48.9% | 23% | 47.7% | 49.2 | 27.9% | 53.5% | 30.1%
CNC(=O)Nc1ccc(-c2ccc3ncnc(Nc4cccc(Cl)c4)c3c2)cc1 | 62.9% | 68.4% | 7.46% (active) | 71.4% | 77.4% | 37.8% | -1.3% (active) | 41.8% | 71.4% | 66.3% | 44.8% | 60.3% | 53.5% | 65.7% | 50.4% | 52.2% | 59.9 | 74.3% | 65.7% | 63.2%
CC(C)(Sc1cc(C(C)(C)C)c(O)c(C(C)(C)C)c1)Sc1cc(C(C)(C)C)c(OC(=O)CCC(=O)O)c(C(C)(C)C)c1 | 40% | 67.4% | 56.4% | 44.7% | 28.9% | 35.8% | 36.9% | 28.6% | 44.7% | 55% | 57.2% | 69.4% | 65.8% | 58.3% | 67% | 57.3% | 42.1 | 47.8% | 61.8% | 50.9%
O=C(c1ccc(Br)cc1)C(Br)C(c1ccc(Cl)cc1)C(c1ccccc1)[N+](=O)[O-] (stereo not given) | 91.4% | 99.3% | 101% | 99.7% | 95.5% | 107% | 85.7% | 93.8% | 90.3% | 110% | 97.5% | 106% | 86.2% | 85.4% | 77.2% | 90.2% | 95.1 | 96% | 102% | 92.8%
Clc1ccc(Nc2ncc(Cc3cccc(Cl)c3Cl)s2)cc1 | 88.7% | 102% | 110% | 108% | 97.6% | 89% | 80.2% | 86.7% | 95.2% | 104% | 102% | 86.8% | 96.7% | 99.6% | 93.3% | 98.3% | 100 | 94.7% | 96.6% | 103%
COc1cc(Cc2cc(OC)c(O)c(OC)c2)cc(OC)c1O | 87.6% | 106% | 94.2% | 88.9% | 99.1% | 89.6% | 56.5% | 84.1% | 107% | 109% | 117% | 20.1% | 86% | 95.2% | 86.3% | 105% | 62.2 | 101% | 89.3% | 75.3%
